The supplement of paper PMC6555819

System: VDR:RXRa (NR concentration 270 nM, RXRa partner concentration 90 nM)
Assay: PBM binding z-score (relative to random genomic background probes); higher = stronger binding; sequences stand for … in GC…GCGATTGACAGCGTAGAATGAAGG
Protocol: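 Protein-binding microarray (Agilent 4x180K custom design, double-stranded 60-nt probes: 5' GC cap, 34-nt variable region, 24-nt constant primer region; full probe sequence given). Purified or IVT nuclear receptor:RXRα heterodimers (3:1 NR:RXRα, mostly 270:90 nM) or homodimers were incubated for 1 h in PBS with 2% milk and no ligand, then detected with Alexa488 antibodies. Fluorescence from o1-orientation probes (~5 replicates averaged) was converted to z-scores against 500 random hg19 background probes. Variable regions are seed direct-repeat (DR0–DR5) sites, all their single-nucleotide variants and half-site ablations.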

Sequence	PBM binding z-score
TCTCTGAGGACACGAAGGTCAGAGCTTTCCAGAG	2.6
GCTATTAGTTGAAAGGGCAACCGAATGATTCTCG	0.531
CAAACTAGGTCAAGAGGTCAAAATCCGCTTCCCG	5.85
GTAGCAAGGTGAATAGGTCGTTGATGAGTAGGCG	0.451
TCTATTAGTTGATTAGGTCAACCGAAACAGCGGA	1.94
GCGACTGAGGCATCAGCAGGTTACCATAACTTAA	-0.37
ATCTCTAGGTAAGAGTCAGTTCAGTGAAGAACGC	0.748
CAAACTAGGTCAATAGGTCAAAGTCCGCTTCCCG	4.64
GCTGCTAGGGCAGGTTGGTCAGCTAACGGGTACG	-0.775
CTACCAAAGTGAACAAGGTCGTTGATTACTATTC	3.07
ACAGACAGGTGATGAAGGTGACTCAGGCTATCAT	0.516
CCTGCTAGGTCAATGGCCAGCTAAAGCAGCTCGC	0.561
AGAATGAGGTTACCATAGATCAGGGAAACGCTTG	0.941
ACAGACAGGTGAGTGAAGGTAACTAAGCTGGACG	-0.372
CGTTACGGGTCACGAGGTTATAGCACGACGAGCG	5.35
CCTGCTAGCTCATGGTCAGCTAATCTACAGTATG	-0.366
TCTCGGAGGACACGAATGGTCAGAGCTCGACATC	-0.0797
CGAGCTAGGTCATCCAGGACAGTGAATACATTGA	4.4
TCTCGGAGGACACGAAAGTTCAGAGCTCGACATC	2.25
CCTTACGGGTCACGAGGTTATTGCACGACGAGCG	5.3

Sequence	PBM binding z-score
CCTACTGGGGCATCAGGTCATTGATATCAACGTT	1.85
CGTCCAAGGTCAGCAGGTCAGTGACAGCGACGTG	4.1
CCGACTTGGGCATAAGGTTACCATAAGCCAGCCC	-0.311
GGAACGAGGGCAAGTTGACAGCAGAGTTTGATGG	0.799
CGAACGAGGGCCTGAGTTGATAGCAAATGCCGAT	-0.469
ACTATTAGTTGACTTAGGGCAACAGATACGACGC	0.323
TCTTGTAGATCAGCGGGTTAAGAAAGCTGGCCAA	0.539
GTACCAAGGTGAATAGGTCGTTGAGGAGTAGGCG	0.845
CGTCCAAGGTCAGAGAGGTCAGGGAATGCCGAGT	7.31
ATCGAAAGGTCGAGGTGAGTATGGAGAAAGGGAA	2.59
CCTCACGGGTCACGAGGTTATAGCACGACGAGCG	4.79
TCTAGCAGGCCAGACGGTCACTCAAGAGGTACGG	-0.346
TGAATGAGGTTATAGATCAGGGAACGTGGCGTCG	1.06
TAGCCTAGGTCATGCGGGCCAGTAAAGTGTCGGC	2.75
GATGCAGGGTCAAGGCCAGAGTACGCGTATTGAT	4.21
TAGCCTAGGTCAGATCAGGCCAGTATACGCTATA	0.996
GCTAGTTGGTCAGTAAAAGGTCGCACACCGGTCG	1.39
TCTAGTAGATCAAAGGTTAAGAAAGCCGAAGCCT	1.37
CAAACTAGGGCAAGGTCAAAGTCGGTTTGTGCCA	4.44
ATATGTGGGTTACATCCGGGTCATTCAGGCTATG	4.41
